Results taken from the supplement of paper PMC10646978.
± gives the standard deviation.

Tests used:
Conditions in all cases: modulator concentration 10 µM
[1] = test system: RAW-Dual (murine macrophage reporter line); experiment: NF-kB reporter (SEAP) activity fold change vs agonist alone; higher = enhanced NF-kB activity
Outline: (§1)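 In 384-well plates holding 50 000 RAW-Dual murine macrophage reporter cells per well, compound at 10 μM final was pre-incubated for 1 hour at 37 °C, after which a PRR agonist was added overnight. Supernatant SEAP read with QUANTI-Blue at 620 nm absorbance reported NF-κB, and Lucia luciferase read with QUANTI-Luc luminescence reported IRF. Fold change values come from dividing each reporter signal by the mean of agonist-only control wells on the same plate, averaged over replicate plates with propagated errors.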

[2] = test system: RAW-Dual (murine macrophage reporter line); experiment: IRF reporter (Lucia luciferase) activity fold change vs agonist alone; higher = enhanced IRF activity
Outline: as §1

[3] = test system: RAW-Dual (murine macrophage reporter line); experiment: viability score (confluency relative to resting cells, overnight) (fraction); higher = more viable, active = viable (0.7 or more)
Outline: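 In 384-well plates, RAW-Dual macrophages received compound at a final 10 μM overnight. Two confluency masks were then made with IncuCyte software from IncuCyte images of all imaged wells. The viability score is defined as confluency relative to resting cells. Passing the cutoff required both masks to lie above 70% of resting cells.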

[4] = agonist: CpG ODN 1826 0.5 ug/mL

Row | SMILES | NF-kB reporter [1, 4] | NF-kB reporter ([1]; agonist: LPS 0.1 ug/mL) | NF-kB reporter ([1]; agonist: MPLA […]) | IRF reporter ([2]; agonist: 3'3'-cGAMP 10 ug/mL) | IRF reporter ([2]; agonist: LPS 0.1 ug/mL) | IRF reporter ([2]; agonist: MPLA […]) | viability score [3]
1 | Cc1ccc2c(c1)C1(c3ccccc3)Nc3ccc(C)cc3C1(c1ccccc1)N2 (configuration not stated) | 0.878 ± 0.082 | 0.904 ± 0.078 | 0.86 ± 0.085 | 0.864 ± 0.071 | 0.996 ± 0.14 | 0.969 ± 0.19 | 1.02 (active)
2 | Cl.Cl.O=C1c2c(O)ccc(O)c2C(=O)c2c(NCCNCCO)ccc(NCCNCCO)c21 | 0.0718 ± 0.0057 | 0.065 ± 0.0036 | 0.125 ± 0.011 | 0.0431 ± 0.0042 | 0.0592 ± 0.012 | 0.0943 ± 0.0079 | 0.388 (inactive)
3 | CC(C)NC(=N)NC(=N)Nc1ccc(Cl)cc1 [Prestw-999] | 0.806 ± 0.053 | 1.33 ± 0.1 | 1.27 ± 0.087 | 0.994 ± 0.059 | 1.18 ± 0.12 | 0.954 ± 0.3 | 0.994 (active)
4 | CN1CCCC(n2nc(Cc3ccc(Cl)cc3)c3ccccc3c2=O)CC1.Cl (configuration not stated) | 0.135 ± 0.008 | 0.929 ± 0.12 | 1.42 ± 0.26 | 1.12 ± 0.14 | 1.19 ± 0.22 | 1.35 ± 0.4 | 0.587 (inactive)
5 | Oc1ccc(O)cc1 | 1.33 ± 0.2 | 0.586 ± 0.41 | 0.377 ± 0.093 | 0.459 ± 0.018 | 0.58 ± 0.41 | 0.211 ± 0.13 | 0.909 (active)
6 | CN1CCN(S(=O)(=O)c2ccc(-c3ccc(S(=O)(=O)N4CCN(C)CC4)cc3)cc2)CC1 | 0.865 ± 0.048 | 1.06 ± 0.074 | 0.955 ± 0.06 | 1.04 ± 0.043 | 1.45 ± 0.15 | 1.1 ± 0.098 | 0.999 (active)
7 | Cc1cc(/C=C/C#N)cc(C)c1Nc1ccnc(Nc2ccc(C#N)cc2)n1 | 0.602 ± 0.17 | 0.605 ± 0.044 | 1.3 ± 0.12 | 0.209 ± 0.014 | 0.662 ± 0.071 | 0.886 ± 0.13 | 0.985 (active)
8 | C[C@]1(O)C[C@@H](c2nc(-c3ccc4ccc(-c5ccccc5)nc4c3)c3c(N)nccn32)C1 | 0.797 ± 0.04 | 1.26 ± 0.1 | 0.899 ± 0.08 | 0.593 ± 0.055 | 0.971 ± 0.072 | 0.958 ± 0.17 | 1 (active)
9 | C=CC(=O)Nc1cccc(Oc2nc(Nc3ccc(N4CCN(C)CC4)cc3)nc3ccsc23)c1 | 0.0541 ± 0.0029 | 0.0574 ± 0.0052 | 0.184 ± 0.036 | 0.0243 ± 0.0019 | 0.0856 ± 0.0056 | 0.0904 ± 0.035 | 0.0526 (inactive)
10 | O=C(CCC(=O)OCC(=O)c1cccs1)Nc1ccc(Oc2ccccc2)cc1 | 0.756 ± 0.064 | 0.842 ± 0.054 | 1.04 ± 0.12 | 0.995 ± 0.05 | 1.22 ± 0.085 | 1.38 ± 0.13 | 1 (active)
11 | COc1cc(C=Nc2ccc(-c3ccc(N=Cc4cc(OC)c(OC)cc4[N+](=O)[O-])cc3)cc2)c([N+](=O)[O-])cc1OC | 0.742 ± 0.19 | 1.02 ± 0.065 | 1.02 ± 0.1 | 0.769 ± 0.1 | 1.03 ± 0.084 | 1.01 ± 0.41 | 1.01 (active)
12 | COC(=O)c1ccc2c(c1)NC(=O)/C2=C(\Nc1ccc(N(C)C(=O)CN2CCN(C)CC2)cc1)c1ccccc1 | 1.34 ± 0.2 | 1.18 ± 0.27 | 1.02 ± 0.063 | 0.325 ± 0.024 | 0.851 ± 0.14 | 0.474 ± 0.041 | 0.998 (active)
13 | O=C(c1ccc(-c2nc3ccccc3s2)s1)N1CCOCC1 | 1.08 ± 0.11 | 1.02 ± 0.15 | 1.16 ± 0.17 | 0.879 ± 0.06 | 1.19 ± 0.25 | 1.21 ± 0.44 | 0.964 (active)
14 | CCS(=O)(=O)N1CCN(c2ccc(Nc3ncc(C(N)=O)c(NC4CC4)n3)cc2)CC1.Cl | 1.08 ± 0.046 | 0.355 ± 0.033 | 0.622 ± 0.042 | 0.0973 ± 0.0051 | 0.301 ± 0.072 | 0.324 ± 0.081 | 0.899 (active)
15 | CN1C(=O)C(=Cc2cccc3ccccc23)SC1=S | 0.909 ± 0.21 | 1.04 ± 0.088 | 0.949 ± 0.073 | 0.939 ± 0.024 | 1.26 ± 0.22 | 1.33 ± 0.15 | 0.998 (active)
16 | CN1CCOC(c2ccccc2)c2ccccc2C1.Cl (configuration not stated) | 1.11 ± 0.27 | 1.04 ± 0.052 | 1.05 ± 0.078 | 0.84 ± 0.031 | 1.36 ± 0.16 | 0.95 ± 0.23 | 1.01 (active)
17 | CC(C)CN(C[C@@H](O)[C@H](Cc1ccccc1)NC(=O)O[C@H]1CO[C@H]2OCC[C@H]21)S(=O)(=O)c1ccc(N)cc1 | 1.74 ± 0.13 | 1.08 ± 0.054 | 1.85 ± 0.069 | 0.916 ± 0.053 | 1.04 ± 0.071 | 1.02 ± 0.1 | 0.997 (active)
18 | CN1CCC[C@@H]1CCO[C@](C)(c1ccccc1)c1ccc(Cl)cc1.O=C(O)/C=C/C(=O)O | 1.17 ± 0.29 | 1.01 ± 0.13 | 1.06 ± 0.1 | 0.526 ± 0.021 | 1.28 ± 0.17 | 1.63 ± 0.16 | 0.321 (inactive)
19 | N#Cc1c(NC(NC(=O)c2cccs2)C(Cl)(Cl)Cl)sc2c1CCCC2 (configuration not stated) | 0.669 ± 0.038 | 1.13 ± 0.076 | 0.878 ± 0.1 | 0.66 ± 0.022 | 0.694 ± 0.086 | 0.69 ± 0.073 | 0.986 (active)
20 | CS(=O)(=O)O.N#CC1(c2ccc(NC(=O)c3cccnc3NCc3ccncc3)cc2)CCCC1 | 0.394 ± 0.03 | 0.69 ± 0.033 | 0.547 ± 0.052 | 0.396 ± 0.019 | 1 ± 0.074 | 0.99 ± 0.083 | 0.992 (active)
21 | Cc1cccc(NC(=O)C(=Cc2ccco2)NC(=O)c2ccccc2I)c1 | 1.06 ± 0.087 | 1.06 ± 0.081 | 1.01 ± 0.072 | 0.953 ± 0.076 | 1.15 ± 0.099 | 1.11 ± 0.15 | 1.01 (active)
22 | COc1ccc(CC(C)N2CCN(c3cccc(C)c3C)CC2)cc1OC (configuration not stated) | 0.765 ± 0.064 | 0.974 ± 0.074 | 1.03 ± 0.08 | 0.787 ± 0.056 | 1.75 ± 0.22 | 1.16 ± 0.11 | 0.6 (inactive)
23 | CCN(CC)Cc1cc(Nc2ccnc3cc(Cl)ccc23)ccc1O.Cl.Cl | 0.199 ± 0.011 | 0.753 ± 0.073 | 0.774 ± 0.046 | 1.19 ± 0.075 | 1.03 ± 0.11 | 1.47 ± 0.16 | 0.873 (active)
24 | CN(C)CCC=C1c2ccccc2CCc2ccccc21.Cl | 0.903 ± 0.19 | 1.26 ± 0.48 | 1.21 ± 0.17 | 0.423 ± 0.017 | 1.31 ± 0.44 | 1.12 ± 0.084 | 0.412 (inactive)
25 | COc1cccc(CCc2ccccc2OCC(CN(C)C)OC(=O)CCC(=O)O)c1.Cl (configuration not stated) | 0.428 ± 0.063 | 0.948 ± 0.3 | 0.925 ± 0.057 | 0.512 ± 0.018 | 1.25 ± 0.31 | 0.984 ± 0.19 | 0.995 (active)
26 | COc1ccc(-c2coc3cc(O)cc(O)c3c2=O)cc1 | 1.87 ± 0.54 | 1.27 ± 0.083 | 1.73 ± 0.13 | 0.919 ± 0.071 | 1.32 ± 0.18 | 1.37 ± 0.14 | 0.623 (inactive)
